Test results taken from PubChem BioAssay (NCATS).
Results filed as inconclusive are left out. The source made the active and inactive calls. Calls come from the whole dose curve; as a rule, active = well fitted inhibition curve with a large enough effect; inconclusive = small, poorly fitted or top-dose-only effect; inactive = no such curve, though single readings can be large or run the other way.

The compounds below were run against Retinaldehyde dehydrogenase 3 (Homo sapiens) (UniProt P47895) (assay: qHTS for Inhibitors of the Aldehyde Dehydrogenase Family (ALDH1A3) Primary screen (AID 2061315;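 note: plate controls were DMSO vehicle for no effect and reference inhibitor for full effect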)). Settings: ALDH inhibition qHTS; series mostly up to 56 µM; activity change, negative = inhibition: at the top concentration.

| Structure (SMILES) | activity change, negative = inhibition |
| --- | --- |
| NC(=O)CCCSc1nc(N)nc(-c2c(Cl)cc3c4c(cccc24)COC3)n1 | -9.97% (inactive) |
| CCCCOC(=O)NC(=O)C1c2ccccc2Oc2ccccc21 | -0.941% (inactive) |
| CNC(=O)c1ccc2c(c1)CCO[C@H]2CCN1CCN(c2ccc(OC)cc2)CC1 | 16.2% (inactive) |
| Cc1onc(-c2c(Cl)cccc2Cl)c1CC(=O)NCc1ccc(OCC(F)(F)F)nc1 | 14.4% (inactive) |
| O=C(OC(C(F)(F)F)C(F)(F)F)N1CCN(Cc2cccc(Oc3ccccc3)c2)CC1 | -9.17% (inactive) |
| Cc1ccc(-c2c(-c3nn(C)c4ncnc(N5CCC(N6CCCCC6)C5)c34)cnn2C)cc1 (stereo not given) | 2.95% (inactive) |
| C=C[C@]1(C)C[C@@H](OC(=O)CSC2C[C@H]3CC[C@@H](C2)N3C)[C@]2(C)[C@H](C)CC[C@]3(CCC(=O)[C@H]32)[C@@H](C)[C@@H]1O (stereo not given in full) | 9.68% (inactive) |
| Cn1c(=O)cc(N2CCCC(N)C2)n(Cc2cc(F)ccc2C#N)c1=O (stereo not given) | -8.86% (inactive) |
| Cc1ccc(C)c(OCCn2cc(C(=O)O)c3ccccc32)c1 | 0.754% (inactive) |
| Nc1nc(COC(=O)c2ccc([N+](=O)[O-])cc2)nc(Nc2ccccc2)n1 | 2.13% (inactive) |
| Cc1cc(C(=O)Nc2cccc(C(=O)Nc3cccc(C(F)(F)F)c3)c2)on1 | -2.23% (inactive) |
| CCOC(=O)c1ccc(N(C)c2csc(-c3ccccc3)n2)cc1 | -11.6% (inactive) |
| Cn1c2ccc(NC(=O)c3ccccc3)cc2c(=O)n2nc(C(=O)O)cc12 | -1.6% [at 28 µM] (inactive) |
| CC(C)C(=O)Oc1ccc(CO)cc1[C@H](CCN(C(C)C)C(C)C)c1ccccc1 | -13.6% (inactive) |
| Cc1nc2n(c(=O)c1CCN1CCC(c3noc4cc(F)ccc34)CC1)CCC[C@H]2O | 12.6% (inactive) |
